TLR4 MyD88 comp: inhibitors of human TLR4-MyD88 binding. O00206+Q99836. HeLa CL3-4 TLR4/MyD88 BLA complementation, FRET ratio. inhibition, % at 8.4 µM. actives 0.18% (n = 200,000). AID 861; in the data active means inhibition above about 25%
NOD2 RIPK2 PPI: inhibitors of human NOD2-RIPK2 interaction; O43353; CHO BLA complementation NOD2-RIPK2, CCF4 ratio; inhibition, % at 4.98 µM; actives 0.38% (n = 360,000); AID 624267; in the data active means inhibition above about 21%
Target sequence (O43353 whole entry, looked up): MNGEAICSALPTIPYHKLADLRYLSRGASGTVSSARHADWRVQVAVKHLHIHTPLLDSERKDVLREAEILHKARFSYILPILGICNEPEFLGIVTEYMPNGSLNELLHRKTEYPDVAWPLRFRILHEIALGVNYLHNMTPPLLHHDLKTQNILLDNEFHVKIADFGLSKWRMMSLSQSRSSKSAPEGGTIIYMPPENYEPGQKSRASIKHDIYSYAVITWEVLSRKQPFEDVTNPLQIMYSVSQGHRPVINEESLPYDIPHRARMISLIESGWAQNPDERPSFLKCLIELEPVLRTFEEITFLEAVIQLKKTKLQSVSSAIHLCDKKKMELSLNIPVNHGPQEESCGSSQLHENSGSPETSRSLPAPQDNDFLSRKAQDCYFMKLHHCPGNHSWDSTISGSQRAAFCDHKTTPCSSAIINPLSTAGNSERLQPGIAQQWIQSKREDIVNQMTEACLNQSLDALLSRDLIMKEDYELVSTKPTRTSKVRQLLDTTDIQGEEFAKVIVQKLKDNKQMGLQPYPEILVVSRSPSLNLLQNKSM
TLR9-MyD88 block: inhibitors of human TLR9-MyD88 binding; inhibition, % at 4.98 µM; CHO BLA complementation TLR9-MyD88, CCF4 FRET ratio; actives 0.21% (n = 340,000);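 active means inhibition above the mean over all tested compounds plus 3 SD, cut at about 21% in these data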
HTR2A ag: mouse HTR2A agonism via beta-arrestin recruitment. P35363. CHO-K1 mHTR2A beta-arrestin complementation, luminescence; percent of 30 µM serotonin response. activation, % at 7.6 µM. actives 0.66% (n = 360,000). AID 624169;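 active means activation above a run cutoff, the mean activation of all tested compounds plus 3 SD, cut at about 14% in these data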
ABHD5 PLIN5 PPI: ABHD5-PLIN5 protein interaction inhibition; Q00G26+Q8WTS1; Split G. princeps luciferase complementation, luminescence, 4 h; inhibition, % at 4 µM; actives 0.78% (n = 360,000); AID 602281;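 active means inhibition above the mean inhibition across every tested compound plus 3 SD, cut at about 22% in these data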
CRFBP-R2 block: antagonists of CRF-binding protein/CRF-R2 receptor complex; HEK293 CRF-R2/CRF-BP, CRF-induced calcium fluorescence; inhibition, % at 11.8 µM; actives 0.59% (n = 350,000); AID 588475;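 active means inhibition of the ligand-induced calcium signal above about 50% at the single tested concentration, limit read from the data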
ABHD5-PLIN5 conf: ABHD5-PLIN5 interaction inhibition, confirmed | actives 67% (n = 2,200) | biochemical ABHD5-PLIN5 interaction, luminescence | shares compounds with ABHD5 PLIN5 PPI | inhibition, % at 4 µM; in the data active means inhibition above about 23%
HNF4 split-luc: counter-screen for ABHD5-PLIN5 inhibitors: HNF4 split-luciferase. actives 77% (n = 2,200). AID 651674. HNF4 dimerization, luminescence, biochemical. inhibition, % at 4 µM. shares compounds with ABHD5 PLIN5 PPI;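 active means mean inhibition across replicate wells exceeding the computed hit threshold, cut at about 13% in these data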;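 further: light from luciferase halves that rejoin when HNF4 fusion proteins dimerize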
A number is an active result; n = inactive; x = no result given. Most compounds without a hit are left out; they make up all but 2.4% or so of the library.

SMILES	TLR4 MyD88 comp	NOD2 RIPK2 PPI	TLR9-MyD88 block	HTR2A ag	ABHD5 PLIN5 PPI	CRFBP-R2 block	ABHD5-PLIN5 conf	HNF4 split-luc
COc1ccc([C@@H]2C[C@H]3[C@@H](CN2S(=O)(=O)c2ccccc2)C(=O)C[C@@H](c2ccc(OC)cc2)N3S(=O)(=O)c2ccccc2)cc1	x	n	x	n	n	x	x	x
O=C(C=Cc1ccc(Cl)s1)c1ccc(Cl)s1	x	n	n	n	n	n	x	x
C[C@H]1CN([C@@H](C)CO)C(=O)c2cccc(NC(=O)Nc3ccc(C(F)(F)F)cc3)c2O[C@H]1CN(C)C	x	n	n	n	28	n	n	n
COC(=O)c1ccc2nc(-c3ccco3)c(Cc3cccc(F)c3)n2c1	x	n	x	n	57	x	48	83
CCOC(=O)c1csc(-c2ccc(COC(=O)c3ccccc3)o2)n1	x	n	x	n	n	x	x	x
COc1ccccc1-c1cnc(C(O)c2ccc(C)cc2)[nH]1 (stereo not drawn)	x	n	x	n	n	x	x	x
COc1ccc(NC(=O)c2cc3ccccc3cc2O)cc1	x	n	n	n	48	n	53	22
CC(=O)CC(C)(C)Nc1nc2ccc([N+](=O)[O-])cc2o1	x	n	n	n	n	n	x	x
COc1cccc(CNC(=O)[C@@H]2CCCN2C(=O)[C@H]2CCCCN2C(=O)c2cccc(Cl)c2)c1	x	n	x	n	n	x	x	x
CCc1ccc(Nc2nnc(SC(C)C(=O)NC3CC3)s2)cc1 (stereo not drawn)	x	n	n	n	78	79	n	n
Cc1ccc(Cc2c(-c3ccco3)nc3c(C)cc(Br)cn23)cc1	x	n	x	n	64	x	48	66
CN(C)CCCNC(=O)c1ccc(-c2nc(-c3ccc(Cl)cc3)cs2)cc1	n	n	n	n	27	n	22	n
CCC(c1nnnn1Cc1ccco1)N(Cc1cc2cc(C)cc(C)c2[nH]c1=O)CC1CCCO1 (stereo not drawn)	n	n	n	n	28	n	n	n
COc1ccc(OC)c(NC(=O)CN2C(=O)CSc3ccc(S(=O)(=O)N4CCCC4)cc32)c1	x	n	n	n	54	n	n	n
O=C1NC(Cc2ccccc2)C(=O)Nc2ccc(Br)cc21 (stereo not drawn)	x	n	n	n	n	n	x	x
Clc1cccc(Cc2c(-c3ccco3)nc3ccc(Cl)cn23)c1	x	n	x	n	71	x	86	102
CCCCCCCCCCCCCCCC[n+]1ccc(/C=N/O)cc1	n	n	n	n	31	n	n	n
CC1(C(=O)Nc2cccc3cccnc23)CCN1Cc1cccc2c1OCO2 (stereo not drawn)	x	n	x	n	n	x	x	x
CCn1c(SCC(=O)N(C)c2c(N)n(Cc3ccccc3)c(=O)[nH]c2=O)nc2ccccc21	x	n	n	n	n	n	x	x
Cn1c(CN2CCCC2)nc2cc(NC(=O)c3ccc(Cl)cc3)ccc21	n	n	n	n	49	n	n	n
O=S(=O)(/C(=C/c1ccc(C(F)(F)F)cc1)c1nc2ccccc2[nH]1)c1ccccc1	n	n	n	n	70	n	104	103
c1ccc(CSc2nnc(-c3ccco3)n2Cc2ccco2)cc1	n	n	n	n	n	n	x	x
O=C(NCC(F)(F)F)C1C(=O)Nc2ccccc2C(=O)N1C1CCCC1 (stereo not drawn)	x	n	x	n	n	x	x	x
O=[N+]([O-])c1cc(S(=O)(=O)N2CCOCC2)ccc1N1CCCC1	n	n	n	n	n	n	x	x
OC1c2c(F)cccc2N=C2CCCCN21 (stereo not drawn)	x	n	x	n	n	x	x	x
SMILES	TLR4 MyD88 comp	NOD2 RIPK2 PPI	TLR9-MyD88 block	HTR2A ag	ABHD5 PLIN5 PPI	CRFBP-R2 block	ABHD5-PLIN5 conf	HNF4 split-luc
Cc1ccccc1Oc1nc2c(C)cccn2c(=O)c1/C=C(\C#N)C(=O)NC1CCS(=O)(=O)C1 (stereo not drawn)	x	n	n	n	46	n	62	49
CCOC(=O)CSc1nnc(NCC(=O)OC(C)C)c(=O)[nH]1	n	n	n	n	27	n	48	98
COc1ccc(NC(=O)Nc2ccccc2F)cc1	n	n	n	n	n	n	x	x
CCCCOc1[nH]c2nc(-c3ccco3)n(Cc3ccco3)c(=N)c2c1C#N	n	n	n	n	48	n	25	47
CC(=O)OCC1=C(C(=O)O)N2C(=O)C(NC(=O)c3ccc(F)cc3)C2SC1 (stereo not drawn)	n	n	n	n	30	n	n	28
CCCCNC(=O)C1(C)CCCCN1C(=O)c1oc2ccccc2c1C (stereo not drawn)	x	n	x	n	n	x	x	x
O=C(COC(=O)c1cc(S(=O)(=O)N2CCc3ccccc3C2)ccc1Cl)NCc1ccco1	n	n	n	n	28	n	45	59
COC(=O)c1cc(=O)n(Cc2cccs2)c(=Nc2ccc(F)cc2)s1	n	n	n	n	45	n	65	44
COc1ccc(OCC(O)CN2CCC(CN3C(=O)c4cccc5cccc(c45)C3=O)CC2)cc1 (stereo not drawn)	x	n	n	n	25	n	n	n
CCCNC(=O)C1(C)CCCN(Cc2ccc(-c3ccccn3)cc2)C1 (stereo not drawn)	x	n	x	n	n	x	x	x
Cc1cc(C)c2sc(N(CCCN(C)C)C(=O)CN3C(=O)c4ccccc4C3=O)nc2c1	n	n	n	n	24	n	n	n
Nc1c(S(=O)(=O)c2ccccc2)c2nc3ccccc3nc2n1Cc1ccco1	n	n	n	n	n	n	x	x
O=C1CN(C(=O)c2ccc(Br)o2)C(c2ccccc2)c2cc(Br)ccc2N1 (stereo not drawn)	n	n	n	n	n	n	x	x
CCN(CC)CCN(C(=O)/C=C/c1cccs1)c1nc2ccc(F)cc2s1	x	n	n	n	n	n	x	x
O=C(Nc1ccc2c(c1)OCCO2)C(c1ccnc2ccccc12)n1c(=O)c(-c2ccco2)nc2ccccc21 (stereo not drawn)	x	n	x	n	50	x	26	n
